Only some compounds are listed: those with a hit (about 11% of all), similar ones and a draw of the others.
HEK293 tox: Cytotoxic Profiling in HEK 293 Cell Line of Diverse Libraries Using Quantitative High-Throughput Screening | 6.6% of 94,000 active | Potency, µM (doses to about 115 µM), without a hit: at the highest dose activity change, negative = cytotoxicity, hits mostly inhibitors | HEK 293 viability, ATP luminescence (CellTiter-Glo), 48-72 h; also: nearly all actives have a fitted effect of over 60% in size
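Cells seeded first (HEK 293, 250 cells/well), then compound added by pintool. Incubation ran 48 or 72 hr at 37 degree Celsius. CellTiter-Glo was added and luminescence imaged after 10 min at room temperature.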
NPR1 antag: Natriuretic polypeptide receptor (hNpr1) antagonism - Primary qHTS; Atrial natriuretic peptide receptor 1 (Homo sapiens), P16066; HEK293 hNpr1 GloSensor cGMP, ANP-stimulated luminescence; Potency, µM (series often up to 46.3 µM), inactives show at the highest dose activity change, negative = inhibition, actives largely listed as inhibitors; 1.6% of 76,000 active; AID 1347048, 2019; calls by dose curve; also: nearly all actives have a fitted effect of over 60% in size
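Compound pre-incubated 30 min at room temperature on GloSensor-loaded HEK293 cells stably carrying hNpr1 and the pGS-40F cGMP biosensor. Stimulation uses hNppA at 0.1 nM final; luminescence is taken at baseline and 20 min post-agonist.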
FLuc inh: Firefly luciferase inhibition profiling of diverse chemical library using quantitative high-throughput screening; Luciferin 4-monooxygenase (Photinus pyralis), P08659; purified P. pyralis luciferase, luminescence, biochemical; Potency, µM (highest dose often 115 µM), hits mostly inhibitors; 2.5% of 76,000 active; AID 1347043, 2019; also: nearly all actives have a fitted effect of over 65% in size
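Luminescence read by CCD imaging after purified firefly luciferase (10nM final) was added to substrate buffer holding 10uM D-luciferin and 10uM ATP, pH 7.5, pre-dosed with compound.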
3T3 cytotox: Cytotoxic Profiling in NIH 3T3 Cell Line of Diverse Libraries Using Quantitative High-Throughput Screening; NIH 3T3 viability, CellTiter-Glo ATP luminescence, 48-72 h; Potency, µM (doses to about 96.7 µM), for inactives: at the highest dose activity change, negative = cytotoxicity, actives largely listed as inhibitors; 4.3% of 94,000 active; also: nearly all actives have a fitted effect of over 55% in size
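Cytotoxicity was measured by CellTiter-Glo ATP luminescence after 48 or 72 h compound exposure at 37 °C. Mouse NIH 3T3 fibroblasts were seeded at 400 cells/well and dosed by 23 nL pin transfer.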
Active calls of the source: *; i = inactive; ? = inconclusive; . = no result shown; [ ] = remark or other dose. Unless noted, calls follow the shape of the dose curve; as a rule, active = well fitted curve in the direction sought with a large enough effect; inconclusive = small, poorly fitted or top-dose-only effect, or another doubt; inactive = no such curve, though single readings can be large; an effect the other way counts as inactive or inconclusive. % is scaled to controls: 0 for no effect and ±100 for the full control effect; potency is read from the fitted curve at half-maximal effect.

SMILES | HEK293 tox | NPR1 antag | FLuc inh | 3T3 cytotox
COc1cccc(CN2C(=O)OC3(CCN(Cc4ccccn4)CC3)C2(C)c2cccnc2)c1 (stereo not drawn) | 4.4% | -0.4% | i | ?
Cc1noc(-c2nc(-c3ccccc3C)no2)n1 | -5.3% | 2.6% | ? | i
Cc1noc2c(NCc3cccnc3)cc(-c3cccc(C(F)(F)F)c3)nc12 | 100µM* | -4.9%[70.6 µM] | i | 79.4µM*
CN1Cc2ccc(Nc3ccccc3)nc2C(C)(C(=O)NCc2ccc3c(c2)OCO3)C1 (stereo not drawn) | 79.4µM* | -15.4%[70.6 µM] | i | 50.1µM*
Cc1cc(C)n(CCC(=O)N2CCC3(CC2)CC(N(C)Cc2ccccc2)CCO3)n1 (stereo not drawn) | -2.8% | -0.6% | i | -19.9%
CN1Cc2ncnc(NCCc3ccccc3)c2CN(C2CCC2)C1=O | 63.1µM* | -0.2%[70.6 µM] | i | ?
CN(Cc1cccnc1)c1ccc2ncc(Nc3ccc4c(c3)OCO4)n2n1 | ? | -30.2%[70.6 µM] | i | ?
O=C(NCCc1ccc(F)cc1)C1CCCN(Cc2cccc(-c3ccc(F)cc3F)c2)C1 (stereo not drawn) | 39.8µM* | . | . | ?
O=C(NC1CCCCCC1)C1CCCCN1Cc1ccc(-c2ccsc2)cc1 (stereo not drawn) | ? | . | . | -34.2%
O=C(O)C1(Oc2ccc3ccccc3c2)CCN(Cc2ccsc2)CC1 | 4.2% | -0.9% | i | -4.9%
CNC(=O)c1cccc(-c2cnc(Nc3cccc(C(F)(F)F)c3)c3c2CCO3)c1 | 63.1µM* | ? | ? | 39.8µM*
Cn1ncc2c(C(=O)C3CCN(Cc4ccccc4)CC3)cc(-c3ccccc3C(F)(F)F)nc21 | 20µM* | . | . | 31.6µM*
CCN(Cc1ccncc1)C(=O)CC1C(=O)NCCN1CCc1ccccc1 (stereo not drawn) | ? | 7.1% | i | -12.0%
O=c1cc(N2CCOCC2)oc2c(-c3cccc(F)c3)nccc12 | ? | 3.6%[70.6 µM] | i | ?
COc1ccc(-c2cc(C(=O)NCC(C)C)c3c(C4CCNC4)nn(C)c3n2)cc1 (stereo not drawn) | ? | . | . | 20µM*
C[S+](=O)([O-])NC1CCN(c2ccc3nnc(-c4ccccc4)n3n2)CC1 | -5.0% | . | . | -6.7%
O=C(c1ccccc1Cl)N1CCn2c(nn(-c3ccc([N+](=O)[O-])cc3)c2=O)C1 | ? | -15.9% | i | ?
CCc1cccc(NC(=O)[C@@H]2COCC(=O)N2Cc2ccc(OC)cc2OC)c1 | -22.1% | -2.3% | i | ?
COc1cccc(-c2cn3cc(C(=O)NCc4cccnc4)nc3s2)c1 | 31.6µM* | . | . | ?
Cc1ccc(-c2[nH]ncc2CN2CCN(c3ccc(Cl)cn3)CC2)cc1C | 35.5µM* | 11.8% | i | ?
CN1C(=O)[C@@H]2C[C@@H](CN2C2CCCC2)Oc2ccccc21 | ? | -2.0%[70.6 µM] | i | ?
COC[C@@H]1CN(C(=O)Cn2cccn2)C[C@H]1c1ccncc1 | i | 4.3% | i | i
Cn1ncc2c(C(=O)NCC(F)F)cc(-c3cccc(F)c3)nc21 | 56.2µM* | . | . | ?
CC(=O)N1CCCN(C(=O)c2cc(-c3cc(Cl)cc(Cl)c3)nc3c2cnn3C)CC1 | 79.4µM* | . | . | ?
COc1ccccc1CCC(=O)N1CCCN(c2cc(-c3ccc(Cl)cc3)[nH]n2)CC1 | ? | -26.3% | i | 35.5µM*
CCc1nc2c(c(-c3ccc(OC)cc3)n1)CCN(Cc1cc(C)on1)CC2 | 3.9% | . | . | 20µM*
COCCN1C(=O)Cc2ccccc2C1C(=O)NCc1ccc(Cl)cc1 (stereo not drawn) | -18.9% | 1.6% | i | -7.1%
